Reference: PubChem BioAssay (NCI)
Compounds without any hit were thinned out: in the full panel of roughly 83,000, 20% have a hit.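 Compound tested at a single concentration for 48 hours in 96-well plates; a percent growth value below 10 was scored as active.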 The source made the active and inactive calls.

Tested on: HL-60(TB) leukemia
Assay: NCI-60 one-dose screen, 48 h (100 = growth as untreated, 0 = no growth, -100 = all killed)
Conditions: 10 µM unless noted

Row | Structure (SMILES) | growth
1 | O=c1nc(Nc2ccc([N+](=O)[O-])cc2O)sc2ccccc12 | -13.3% (active)
2 | O=C(Nc1ccc2c(ccn2Cc2ccccn2)c1)c1cnccn1 | 131% (inactive)
3 | COc1cccc(N2CCN(c3ncnc4c3[nH]c3ccc(F)cc34)C[C@H]2C)c1 | 33% (inactive)
4 | CN(C)CCCNc1c2ccc(Cl)cc2nc2c1oc1ccccc12 | -1.28% (active)
5 | CCCC(=O)NC(c1ccc(N(CC)CC)cc1)c1cc(C)c2cccnc2c1O (centres undefined) | -25% (active)
6 | COC[C@]12CCC(C)(C)C[C@H]1C1=CC[C@@H]3[C@@]4(C)CCCNC(C)(C)[C@@H]4CC[C@@]3(C)[C@]1(C)CC2 | -65.3% (active)
7 | C#CCOc1ccc(C(Nc2ccc(OC)cc2)c2nnnn2C2CCCCC2)cc1 (centres undefined) | 84.7% (inactive)
8 | COc1cc(C(=O)c2cc(C(C)=O)c3c(C)cccn23)cc(OC)c1OC | 88.9% (inactive)
9 | Cc1ccc2c(n1)C(=O)C(Cl)=C(Nc1cccc(C(C)C)c1)C2=O | 10.3% (inactive)
10 | COc1cc(OC)cc(C(=O)Nc2cccc(C#Cc3cccc4[nH]nc(N)c34)c2)c1 | 1.62% (active)
11 | COCCC[C@H]1O[C@@](O)([C@H](C)[C@@H]2CC(OC)C(O)/C=C(C)/C=C(C)/C=C(\C)C(OC3O[C@@H](C)[C@H](O)C(O)[C@@H]3O)C(C)/C=C(C)/C=C(OC)/C=C(\C)C(=O)O2)C(OC)C(O)[C@]1(C)O[C@H]1C[C@@H](O)[C@H](O[C@H]2C[C@](C)(O)[C@H](O)C(C)O2)C(C)O1 (some centres undefined) | 36% (inactive)
12 | O=C(CSc1nc2ccccc2c(=O)n1-c1ccc(Cl)cc1)N/N=C/c1ccc(N2CCCCC2)cc1 | 108% (inactive)
13 | CCOC(=O)c1c(NCC(=O)Nc2cccc(Cl)c2)sc2c1CCCC2 | 90.8% (inactive)
14 | CCCCCc1ccc(S(=O)(=O)Nc2cccc(-c3csc(NC(=O)CCCCCN4CCN(C)CC4)n3)c2)cc1 | -41.5% (active)
15 | Oc1ccc(CSc2nnc(-c3ccccc3)n2-c2ccccc2)c2cccnc12 | 7.9% (active)
16 | CC(=O)OC[C@@]12Oc3c(cccc3-c3ccc(O)c4c3O[C@]3(COC(C)=O)C(=C4O)C(=O)C[C@H](C)[C@@H]3OC(C)=O)C(O)=C1C(=O)C[C@H](C)[C@@H]2OC(C)=O | -46.3% (active)
17 | COc1ccccc1/C=C/C(=O)c1nnn(-c2ccc(F)cc2)c1C | 31.9% (inactive)

Row | Structure (SMILES) | growth
18 | COc1cc(-c2nc3sccn3c2-c2ccnc(S(C)(=O)=O)n2)ccc1F | 93.9% (inactive)
19 | COc1cc(/C=N/Nc2ccnc3cc(Cl)ccc23)cc(OC)c1O | -44.6% (active)
20 | COc1ccc(NC2=C(Cl)C(=O)c3nc(C)ccc3C2=O)cc1OC | 9.95% (active)
21 | CN(C)c1ccc(/C=C2\Cc3c(F)ccc(Br)c3C2=O)cc1 | 79.6% (inactive)
22 | O=C1CCCc2nc(Nc3ccc(S(=O)(=O)Nc4ccc([N+](=O)[O-])cc4)cc3)ncc21 | 110% (inactive)
23 | COc1ccccc1N1CCN(C2=C(Cl)C(=O)c3ncccc3C2=O)CC1 | 12.5% (inactive)
24 | IP(CCCCCCCCCCSc1n(Cc2ccc3ccccc3c2)c(-c2ccccc2)c(-c2ccccc2)[n+]1Cc1ccc2ccccc2c1)(c1ccccc1)(c1ccccc1)c1ccccc1 | -62.5% (active)
25 | Nc1c(C(=O)Nc2ccc(C(F)(F)F)cc2)sc2nc(-c3cnccn3)cc(-c3cccs3)c12 | 51.9% (inactive)
26 | CCOC(=O)C1=C(C)N=C2Sc3ccccc3N2C1c1ccccc1 (centres undefined) | 61.9% (inactive)
27 | N#Cc1c(NC(=O)c2cccc(C(F)(F)F)c2F)sc2c1CCC(=O)C2 | -17.4% (active)
28 | CCCCCC[n+]1ccc(SCC(=O)n2ccc3ccccc32)c2ccccc21 | 74.8% (inactive)
29 | CCCCCCNC(=O)Oc1ccc(/C(=C(/C)c2ccccc2)c2ccc(OCCN(C)C)cc2)cc1 | 23.2% (inactive)
30 | C#C[C@]1(O)CC[C@H]2[C@@H]3CC=C4c5sc(C6CC6)nc5CC[C@]4(C)[C@H]3CC[C@@]21C | 58.8% (inactive)
31 | CCCSc1nc(Nc2ccc(/C(C)=N\NC(N)=S)cc2)c(C#N)c(-c2ccc(OC)cc2)n1 | 74% (inactive)
32 | COc1ccc(NS(=O)(=O)c2ccc(-c3cnc(C4CC4)o3)cc2)cc1Cl | 3.27% (active)
33 | CC(C)(C)Nc1nc2c(OCCc3ccccc3)cccn2c1-c1ccccc1Cl | -31.6% (active)
34 | CC(C)(C)c1cc(NC(=O)Nc2ccc(-c3cn4c5c(sc4n3)CCc3c[nH]cc3-5)cc2)no1 | 9.58% (active)
